Measured values published in PMC7862700, “An all-to-all approach to the identification of sequence-specific readers for epigenetic DNA modifications on cytosine”.

Columns and labels:
Assay in all cases: DAPPL (digital affinity profiling via proximity ligation, sequencing); 10 mM Tris-HCl pH 7.5, 50 mM NaCl, 1 mM DTT, 4% glycerol, room temperature, 30 min; GST-TFs on glutathione beads, 16-mer random dsDNA library, 0.1% formaldehyde crosslink after washing; high values mean tight binding
Conditions in all cases: protein: recombinant; tags: N-terminal GST; dsDNA, one strand shown
FLI1 = target: T1, FLI1 (Homo sapiens, UniProt Q01543 1-452)
T1 sequence: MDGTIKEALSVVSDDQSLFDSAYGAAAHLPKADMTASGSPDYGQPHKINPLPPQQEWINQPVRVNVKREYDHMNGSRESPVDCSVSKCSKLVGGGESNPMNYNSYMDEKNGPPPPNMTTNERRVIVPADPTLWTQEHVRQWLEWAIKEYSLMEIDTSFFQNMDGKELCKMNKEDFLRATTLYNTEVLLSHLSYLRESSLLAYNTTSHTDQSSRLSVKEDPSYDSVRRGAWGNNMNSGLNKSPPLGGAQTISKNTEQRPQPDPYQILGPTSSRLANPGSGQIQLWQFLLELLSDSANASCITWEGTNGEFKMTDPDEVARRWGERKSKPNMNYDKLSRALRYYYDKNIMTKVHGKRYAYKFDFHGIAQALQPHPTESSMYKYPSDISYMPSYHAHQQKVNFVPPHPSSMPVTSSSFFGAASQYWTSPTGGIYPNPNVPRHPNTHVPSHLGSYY
Method in brief: (§1)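 GST fusions of human transcription factors were expressed in yeast and captured with glutathione beads. Once given DNA barcodes and pooled alongside a tag-only sample, they were incubated for 30 min at room temperature with 200 nmole of a random double-stranded 16-mer DNA library in Tris/NaCl/DTT/glycerol buffer, then washed, crosslinked (0.1% formaldehyde), proximity-ligated, PCR-amplified and sequenced on an Illumina NextSeq500. The binding signal of each hexamer is its read frequency for a factor divided by its frequency for the tag-only sample.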

ELK1 = target: T2, ELK1 (Homo sapiens, UniProt P19419 1-428)
T2 sequence: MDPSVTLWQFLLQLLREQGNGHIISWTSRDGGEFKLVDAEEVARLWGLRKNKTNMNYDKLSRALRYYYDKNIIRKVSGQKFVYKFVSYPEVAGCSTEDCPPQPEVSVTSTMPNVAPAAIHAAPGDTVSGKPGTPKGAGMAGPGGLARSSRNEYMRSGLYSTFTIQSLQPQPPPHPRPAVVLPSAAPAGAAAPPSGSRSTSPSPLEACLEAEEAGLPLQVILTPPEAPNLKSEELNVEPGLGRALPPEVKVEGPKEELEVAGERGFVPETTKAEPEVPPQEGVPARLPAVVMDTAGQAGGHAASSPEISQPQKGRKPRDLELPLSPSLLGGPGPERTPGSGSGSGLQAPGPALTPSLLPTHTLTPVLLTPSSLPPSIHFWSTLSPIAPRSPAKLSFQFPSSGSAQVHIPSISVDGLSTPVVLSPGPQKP
Method in brief: as §1

GABPA = target: T3, GABPA (Homo sapiens, UniProt Q06546 1-454)
T3 sequence: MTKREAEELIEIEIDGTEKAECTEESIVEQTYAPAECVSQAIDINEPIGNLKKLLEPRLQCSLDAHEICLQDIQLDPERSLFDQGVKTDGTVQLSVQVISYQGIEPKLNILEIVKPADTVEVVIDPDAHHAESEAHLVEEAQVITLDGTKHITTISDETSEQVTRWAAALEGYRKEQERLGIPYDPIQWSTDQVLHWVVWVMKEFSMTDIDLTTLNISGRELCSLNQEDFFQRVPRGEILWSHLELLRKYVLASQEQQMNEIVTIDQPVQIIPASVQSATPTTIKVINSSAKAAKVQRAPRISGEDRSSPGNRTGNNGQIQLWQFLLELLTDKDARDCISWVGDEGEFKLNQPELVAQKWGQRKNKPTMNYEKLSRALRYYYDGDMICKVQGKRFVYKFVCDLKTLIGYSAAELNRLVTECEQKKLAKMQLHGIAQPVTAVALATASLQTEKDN
Method in brief: as §1

ERG = target: T4, ERG (Homo sapiens, UniProt P11308 1-479)
T4 sequence: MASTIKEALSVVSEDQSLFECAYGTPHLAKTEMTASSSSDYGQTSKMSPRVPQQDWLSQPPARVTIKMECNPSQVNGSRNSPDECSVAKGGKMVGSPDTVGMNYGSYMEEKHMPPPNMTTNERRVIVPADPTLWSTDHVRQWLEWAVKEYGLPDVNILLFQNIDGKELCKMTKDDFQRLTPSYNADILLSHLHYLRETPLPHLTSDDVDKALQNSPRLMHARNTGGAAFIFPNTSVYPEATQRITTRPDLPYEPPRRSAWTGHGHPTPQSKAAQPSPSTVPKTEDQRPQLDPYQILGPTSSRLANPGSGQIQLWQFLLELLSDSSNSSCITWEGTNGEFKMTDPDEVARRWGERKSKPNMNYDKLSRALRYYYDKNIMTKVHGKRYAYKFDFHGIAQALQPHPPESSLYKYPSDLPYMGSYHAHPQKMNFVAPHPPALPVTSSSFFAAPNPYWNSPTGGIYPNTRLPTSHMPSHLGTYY
Method in brief: as §1

ELF1 = ELF1 (Homo sapiens, UniProt P32519 1-619)
ELF1, sequence (P32519 whole entry): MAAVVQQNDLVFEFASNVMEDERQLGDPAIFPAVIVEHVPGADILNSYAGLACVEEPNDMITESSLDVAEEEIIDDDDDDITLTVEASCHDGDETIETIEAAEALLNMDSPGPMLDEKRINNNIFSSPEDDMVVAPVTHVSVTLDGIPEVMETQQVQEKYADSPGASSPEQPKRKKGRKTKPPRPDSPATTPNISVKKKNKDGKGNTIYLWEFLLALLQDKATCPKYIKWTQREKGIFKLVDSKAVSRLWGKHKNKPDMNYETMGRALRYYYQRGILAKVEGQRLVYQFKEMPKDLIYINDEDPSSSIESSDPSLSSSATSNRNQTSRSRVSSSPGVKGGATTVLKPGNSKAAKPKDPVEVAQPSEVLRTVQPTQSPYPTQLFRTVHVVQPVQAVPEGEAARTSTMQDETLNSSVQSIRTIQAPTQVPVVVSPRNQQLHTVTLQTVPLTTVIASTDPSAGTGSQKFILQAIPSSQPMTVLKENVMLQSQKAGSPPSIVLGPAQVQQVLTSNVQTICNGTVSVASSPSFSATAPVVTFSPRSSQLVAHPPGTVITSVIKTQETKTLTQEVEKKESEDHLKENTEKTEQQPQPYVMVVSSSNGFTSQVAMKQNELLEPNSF
Method in brief: as §1

EHF = target: T5, EHF (Homo sapiens, UniProt Q9NZC4 1-300)
T5 sequence: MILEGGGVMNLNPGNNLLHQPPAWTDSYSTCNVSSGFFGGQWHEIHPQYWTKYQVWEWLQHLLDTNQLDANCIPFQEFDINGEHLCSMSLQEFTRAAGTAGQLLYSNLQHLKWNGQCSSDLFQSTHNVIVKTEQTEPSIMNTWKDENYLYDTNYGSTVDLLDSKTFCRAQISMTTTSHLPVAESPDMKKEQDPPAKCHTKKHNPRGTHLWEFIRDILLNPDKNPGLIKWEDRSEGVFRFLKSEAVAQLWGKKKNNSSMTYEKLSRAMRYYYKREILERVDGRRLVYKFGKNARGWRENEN
Method in brief: as §1

SPI1 = SPI1 (Homo sapiens, UniProt P17947 1-270)
Method in brief: as §1

SPIB = SPIB (Homo sapiens, UniProt Q01892 1-262)
SPIB, sequence (Q01892 whole entry): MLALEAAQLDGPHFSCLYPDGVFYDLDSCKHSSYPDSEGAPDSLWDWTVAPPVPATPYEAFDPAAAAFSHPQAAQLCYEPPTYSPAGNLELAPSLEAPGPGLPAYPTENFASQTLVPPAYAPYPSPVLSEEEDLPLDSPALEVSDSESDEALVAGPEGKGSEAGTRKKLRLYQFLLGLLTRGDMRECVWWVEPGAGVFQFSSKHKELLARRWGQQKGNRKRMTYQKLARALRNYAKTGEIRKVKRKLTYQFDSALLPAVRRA
Method in brief: as §1

ELK3 = target: T6, ELK3 (Homo sapiens, UniProt P41970 1-407)
T6 sequence: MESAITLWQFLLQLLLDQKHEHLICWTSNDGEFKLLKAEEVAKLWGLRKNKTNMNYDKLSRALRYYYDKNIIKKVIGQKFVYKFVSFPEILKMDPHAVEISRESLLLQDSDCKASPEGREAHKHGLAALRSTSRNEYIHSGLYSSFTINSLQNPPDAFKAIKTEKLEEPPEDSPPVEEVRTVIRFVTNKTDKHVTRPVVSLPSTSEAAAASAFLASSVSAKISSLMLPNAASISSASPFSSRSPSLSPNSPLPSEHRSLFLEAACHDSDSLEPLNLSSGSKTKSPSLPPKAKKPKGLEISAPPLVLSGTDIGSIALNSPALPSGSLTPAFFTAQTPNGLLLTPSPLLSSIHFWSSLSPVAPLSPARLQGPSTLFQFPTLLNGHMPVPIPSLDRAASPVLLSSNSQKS
Method in brief: as §1

FEV = target: T7, FEV (Homo sapiens, UniProt Q99581 1-238)
T7 sequence: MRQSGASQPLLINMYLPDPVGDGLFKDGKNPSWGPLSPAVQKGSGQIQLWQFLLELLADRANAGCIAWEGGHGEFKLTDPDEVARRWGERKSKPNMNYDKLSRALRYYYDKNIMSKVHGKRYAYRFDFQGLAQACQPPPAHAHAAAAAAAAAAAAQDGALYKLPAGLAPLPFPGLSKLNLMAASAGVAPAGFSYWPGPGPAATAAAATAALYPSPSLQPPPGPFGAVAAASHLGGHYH
Method in brief: as §1

ETV5 = ETV5 (Homo sapiens, UniProt P41161 1-510)
ETV5, sequence (P41161 whole entry): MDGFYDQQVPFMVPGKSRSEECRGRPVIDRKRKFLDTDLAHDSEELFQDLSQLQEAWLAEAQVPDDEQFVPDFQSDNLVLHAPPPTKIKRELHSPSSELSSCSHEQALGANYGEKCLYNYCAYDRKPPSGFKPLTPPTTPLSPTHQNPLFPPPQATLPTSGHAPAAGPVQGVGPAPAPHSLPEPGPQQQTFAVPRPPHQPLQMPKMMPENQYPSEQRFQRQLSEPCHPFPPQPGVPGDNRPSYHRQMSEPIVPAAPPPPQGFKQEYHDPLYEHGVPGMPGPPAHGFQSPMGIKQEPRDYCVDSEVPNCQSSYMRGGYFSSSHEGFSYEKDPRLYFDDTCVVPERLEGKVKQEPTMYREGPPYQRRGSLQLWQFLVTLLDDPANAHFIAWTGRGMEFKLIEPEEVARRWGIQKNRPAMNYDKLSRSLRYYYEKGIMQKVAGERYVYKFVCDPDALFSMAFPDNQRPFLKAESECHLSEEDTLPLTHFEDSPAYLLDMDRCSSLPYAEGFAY
Method in brief: as §1

ELF4 = ELF4 (Homo sapiens, UniProt Q99607 1-663)
ELF4, sequence (Q99607 whole entry): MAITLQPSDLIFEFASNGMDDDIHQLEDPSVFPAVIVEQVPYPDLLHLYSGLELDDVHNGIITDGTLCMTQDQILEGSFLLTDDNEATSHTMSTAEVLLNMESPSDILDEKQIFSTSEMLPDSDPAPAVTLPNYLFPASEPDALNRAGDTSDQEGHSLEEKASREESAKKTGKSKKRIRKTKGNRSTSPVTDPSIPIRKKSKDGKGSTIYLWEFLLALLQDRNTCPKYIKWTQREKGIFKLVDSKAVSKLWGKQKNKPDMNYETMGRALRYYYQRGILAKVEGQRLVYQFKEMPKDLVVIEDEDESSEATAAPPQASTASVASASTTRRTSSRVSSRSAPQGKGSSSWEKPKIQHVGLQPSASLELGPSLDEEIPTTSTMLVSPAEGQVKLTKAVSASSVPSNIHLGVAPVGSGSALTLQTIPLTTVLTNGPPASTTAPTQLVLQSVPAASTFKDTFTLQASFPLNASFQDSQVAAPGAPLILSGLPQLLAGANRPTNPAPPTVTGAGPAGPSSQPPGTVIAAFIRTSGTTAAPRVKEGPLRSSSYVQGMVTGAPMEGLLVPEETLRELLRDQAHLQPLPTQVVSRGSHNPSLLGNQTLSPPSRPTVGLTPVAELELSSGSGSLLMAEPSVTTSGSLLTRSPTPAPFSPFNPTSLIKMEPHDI
Method in brief: as §1

ETV1 = ETV1 (Homo sapiens, UniProt P50549 1-477)
ETV1, sequence (P50549 whole entry): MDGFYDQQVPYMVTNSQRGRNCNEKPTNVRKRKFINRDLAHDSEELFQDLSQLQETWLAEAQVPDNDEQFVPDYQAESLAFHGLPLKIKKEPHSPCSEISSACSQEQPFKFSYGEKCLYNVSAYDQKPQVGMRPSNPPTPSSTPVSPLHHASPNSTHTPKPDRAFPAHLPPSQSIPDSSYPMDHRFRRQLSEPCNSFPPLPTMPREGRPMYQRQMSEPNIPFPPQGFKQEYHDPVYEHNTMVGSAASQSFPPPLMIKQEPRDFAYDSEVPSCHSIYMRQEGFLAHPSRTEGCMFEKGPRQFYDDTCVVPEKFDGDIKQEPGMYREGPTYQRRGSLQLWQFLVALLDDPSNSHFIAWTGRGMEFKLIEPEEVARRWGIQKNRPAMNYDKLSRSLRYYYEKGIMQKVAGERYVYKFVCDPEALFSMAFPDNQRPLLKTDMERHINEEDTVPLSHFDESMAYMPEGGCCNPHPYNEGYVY
Method in brief: as §1

ERF = target: T8, ERF (Homo sapiens, UniProt P50548 1-548)
T8 sequence: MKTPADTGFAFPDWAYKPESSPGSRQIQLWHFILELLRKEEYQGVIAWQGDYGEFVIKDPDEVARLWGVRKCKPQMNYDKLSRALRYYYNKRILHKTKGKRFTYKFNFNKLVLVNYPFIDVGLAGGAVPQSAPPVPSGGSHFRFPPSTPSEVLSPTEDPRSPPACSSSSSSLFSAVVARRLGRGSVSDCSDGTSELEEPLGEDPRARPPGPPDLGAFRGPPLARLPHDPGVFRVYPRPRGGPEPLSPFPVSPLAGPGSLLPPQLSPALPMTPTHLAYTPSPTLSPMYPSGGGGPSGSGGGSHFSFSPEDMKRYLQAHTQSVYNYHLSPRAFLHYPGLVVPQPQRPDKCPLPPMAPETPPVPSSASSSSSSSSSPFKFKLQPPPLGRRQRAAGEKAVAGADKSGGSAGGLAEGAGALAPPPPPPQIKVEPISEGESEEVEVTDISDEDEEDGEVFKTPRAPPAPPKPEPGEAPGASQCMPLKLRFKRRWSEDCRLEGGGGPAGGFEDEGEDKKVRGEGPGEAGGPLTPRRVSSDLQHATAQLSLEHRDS
Method in brief: as §1

ETV3L = target: T9, ETV3L (Homo sapiens, UniProt Q6ZN32 1-361)
T9 sequence: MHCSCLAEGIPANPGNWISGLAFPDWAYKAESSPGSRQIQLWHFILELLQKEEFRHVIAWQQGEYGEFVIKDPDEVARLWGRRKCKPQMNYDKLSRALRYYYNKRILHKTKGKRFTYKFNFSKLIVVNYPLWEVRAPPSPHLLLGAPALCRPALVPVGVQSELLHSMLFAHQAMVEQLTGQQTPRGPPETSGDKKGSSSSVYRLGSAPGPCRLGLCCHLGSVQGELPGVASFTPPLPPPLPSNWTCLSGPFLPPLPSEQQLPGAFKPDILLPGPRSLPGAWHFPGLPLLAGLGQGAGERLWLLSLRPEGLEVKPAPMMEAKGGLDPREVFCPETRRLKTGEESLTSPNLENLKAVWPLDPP
Method in brief: as §1

ETS2 = target: T10, ETS2 (Homo sapiens, UniProt P15036 1-469)
T10 sequence: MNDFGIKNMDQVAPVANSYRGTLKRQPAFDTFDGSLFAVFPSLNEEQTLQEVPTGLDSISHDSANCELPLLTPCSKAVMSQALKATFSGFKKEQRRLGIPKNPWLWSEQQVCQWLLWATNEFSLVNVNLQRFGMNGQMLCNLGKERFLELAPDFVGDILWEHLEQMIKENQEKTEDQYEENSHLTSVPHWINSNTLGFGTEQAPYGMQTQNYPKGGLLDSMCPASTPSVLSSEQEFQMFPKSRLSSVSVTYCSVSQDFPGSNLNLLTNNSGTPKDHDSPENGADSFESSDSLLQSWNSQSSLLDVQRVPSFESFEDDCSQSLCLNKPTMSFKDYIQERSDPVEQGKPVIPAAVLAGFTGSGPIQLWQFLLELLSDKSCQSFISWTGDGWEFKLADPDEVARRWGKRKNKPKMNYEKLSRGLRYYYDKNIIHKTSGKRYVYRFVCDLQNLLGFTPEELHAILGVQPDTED
Method in brief: as §1

ELF5 = target: T11, ELF5 (Homo sapiens, UniProt Q9UKW6-2 1-255)
T11 sequence: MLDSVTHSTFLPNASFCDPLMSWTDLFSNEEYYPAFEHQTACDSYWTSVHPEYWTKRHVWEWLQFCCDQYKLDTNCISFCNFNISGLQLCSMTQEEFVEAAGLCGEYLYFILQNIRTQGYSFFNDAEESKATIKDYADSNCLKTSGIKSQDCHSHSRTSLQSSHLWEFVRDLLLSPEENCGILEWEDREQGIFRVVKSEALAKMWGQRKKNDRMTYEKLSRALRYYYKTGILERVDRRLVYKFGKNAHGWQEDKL
Method in brief: as §1

ETV3 = target: T12, ETV3 (Homo sapiens, UniProt P41162-2 1-143)
T12 sequence: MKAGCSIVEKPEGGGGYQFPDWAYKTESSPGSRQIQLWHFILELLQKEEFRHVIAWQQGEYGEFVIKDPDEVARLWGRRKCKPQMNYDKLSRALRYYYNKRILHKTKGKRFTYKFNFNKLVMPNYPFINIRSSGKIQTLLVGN
Method in brief: as §1

ETV6 = ETV6 (Homo sapiens, UniProt P41212 1-452)
ETV6, sequence (P41212 whole entry): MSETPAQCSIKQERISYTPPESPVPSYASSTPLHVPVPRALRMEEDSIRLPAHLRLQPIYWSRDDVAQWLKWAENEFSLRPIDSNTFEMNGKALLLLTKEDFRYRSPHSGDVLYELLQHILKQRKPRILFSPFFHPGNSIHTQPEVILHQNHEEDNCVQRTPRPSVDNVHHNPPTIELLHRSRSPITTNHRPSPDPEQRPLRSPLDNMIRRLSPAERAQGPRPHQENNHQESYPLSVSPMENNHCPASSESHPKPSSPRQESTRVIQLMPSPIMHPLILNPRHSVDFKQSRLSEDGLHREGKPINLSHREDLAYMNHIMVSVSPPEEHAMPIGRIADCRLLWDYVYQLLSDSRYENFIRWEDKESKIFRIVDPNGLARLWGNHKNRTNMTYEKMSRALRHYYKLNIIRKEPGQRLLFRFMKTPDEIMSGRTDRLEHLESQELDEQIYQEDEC
Method in brief: as §1

Sequence: TCATAC
- binding signal (FLI1): 1.08 fold enrichment (6-mer frequency, TF over GST control)
- binding signal (ELK1): 1.1 fold enrichment (6-mer frequency, TF over GST control)
- binding signal (GABPA): 1.09 fold enrichment (6-mer frequency, TF over GST control)
- binding signal (ERG): 1.14 fold enrichment (6-mer frequency, TF over GST control)
- binding signal (ELF1): 1.15 fold enrichment (6-mer frequency, TF over GST control)
- binding signal (EHF): 1.02 fold enrichment (6-mer frequency, TF over GST control)
- binding signal (SPI1): 1.13 fold enrichment (6-mer frequency, TF over GST control)
- binding signal (SPIB): 1.16 fold enrichment (6-mer frequency, TF over GST control)
- binding signal (ELK3): 1.17 fold enrichment (6-mer frequency, TF over GST control)
- binding signal (FEV): 1.07 fold enrichment (6-mer frequency, TF over GST control)
- binding signal (ETV5): 1.02 fold enrichment (6-mer frequency, TF over GST control)
- binding signal (ELF4): 1.07 fold enrichment (6-mer frequency, TF over GST control)
- binding signal (ETV1): 1.14 fold enrichment (6-mer frequency, TF over GST control)
- binding signal (ERF): 1.2 fold enrichment (6-mer frequency, TF over GST control)
- binding signal (ETV3L): 1.13 fold enrichment (6-mer frequency, TF over GST control)
- binding signal (ETS2): 1.06 fold enrichment (6-mer frequency, TF over GST control)
- binding signal (ELF5): 1.09 fold enrichment (6-mer frequency, TF over GST control)
- binding signal (ETV3): 1.01 fold enrichment (6-mer frequency, TF over GST control)
- binding signal (ETV6): 1.01 fold enrichment (6-mer frequency, TF over GST control)
